Experimental data published in PubChem BioAssay (NCATS).
Inconclusive results are not listed. Unmarked numbers belong to inactive results. The source made the active and inactive calls. Calls follow the shape of the dose curve; as a rule, active = well fitted inhibition curve with a large enough effect; inconclusive = small, poorly fitted or top-dose-only effect; inactive = no such curve, though single readings can be large or run the other way.

test: qHTS for Inhibitors of the Aldehyde Dehydrogenase Family (ALDH1A2, ALDH1A3, ALDH2, ALDH3A1) (AID 2061307); conditions: ALDH inhibition qHTS; series mostly up to 50.3 µM; activity change, negative = inhibition: at the top concentration; also: nearly all actives have a fitted effect of over 50% in size; as to Potency: test system not described further here
% is scaled to controls: 0 for no effect and ±100 for the full control effect; potency is read from the fitted curve at half-maximal effect.

Compound	activity change, negative = inhibition	Potency
CC(=O)Nc1ccc(NC(=O)c2sc(COc3ccc(F)cc3)nc2C)cc1	-19.1% [at 34.4 µM]	
CCN(CC)S(=O)(=O)c1cccc(NC(=O)CNc2cccc(S(=O)(=O)N3CCOCC3)c2)c1		10 µM (active)
NC(=O)Cc1ccc(Nc2ncnc3c2cnn3-c2ccccc2)cc1	0% [at 34.4 µM]	
O=C1c2ccccc2-c2nnc(-c3ccccc3Cl)cc21	-13.3%	
Cc1cccc(NC(=O)c2nc(C)n(-c3ccc(F)cc3)n2)n1	0% [at 34.4 µM]	
Cn1ccc(=Nc2ccc(NC(=O)c3ccc(N=c4ccn(C)c5ccc([N+](=O)[O-])cc45)cc3[N+](=O)[O-])cc2)cc1		5.65 µM (active)
CC(=O)Nc1cccc(C(=O)Nc2nc(-c3ccc4c(c3)CCC(=O)N4)cs2)c1	-51.7% [at 34.4 µM]	
O=C(Nc1nncs1)c1ccn(-c2ccc(F)cc2)n1	0% [at 34.4 µM]	
Cc1c2c(=O)n(-c3ccccc3)[nH]c2cc(=O)n1CCN1CCOCC1	11.6%	
Fc1ccc(Cn2cnc3ccccc32)cc1F		12.7 µM (active)
CCc1ccc(CSc2nccn2-c2ccccc2)cc1	-11.5%	
O=C(Nc1ncc(CN2CCOCC2)s1)c1ccc(-c2cccc([N+](=O)[O-])c2)o1		28.2 µM (active)
O=C(NC1CCCC1)c1csc(N2CCN(c3cccc(Cl)c3)CC2)n1		3.16 µM (active)
COc1cc2ccccc2cc1C(=O)NC(=S)Nc1cccc(C(=O)O)c1		4.49 µM (active)
CCOc1ccc(NC(=O)c2ccc(NC(=O)CN3C(=O)N(C)C4(CCCCC4)C3=O)cc2)cc1		7.08 µM (active)
COc1ccc2c(c1)C(C)(CCN(C)C)C(=O)N2C (stereo not given)	13.2%	
O=C(Cn1nc2c(cc1=O)CCCC2)Nc1nc(-c2ccc3c(c2)OCO3)cs1	-25% [at 34.4 µM]	
O=C(NC1CCCN(Cc2ccccc2)C1)c1ccc(-c2cccc([N+](=O)[O-])c2)o1 (stereo not given)		14.1 µM (active)
c1coc(-c2ccc3nncn3c2)c1		8.96 µM (active)
COc1cccc(N2CCN(C(=O)CCCCCn3c(=O)[nH]c4ccccc4c3=O)CC2)c1	0% [at 34.4 µM]	

Compound	activity change, negative = inhibition	Potency
Cc1ccccc1OCC(O)Cn1c(NCc2ccccc2)nc2c1c(=O)n(C)c(=O)n2C (stereo not given)	-26.5%	
CCc1ccc(CNC(=O)c2cnc3c(C)cccn3c2=O)cc1	-29.4% [at 34.4 µM]	
COC(=O)c1ccc(S(=O)(=O)N2CCC(c3nc4ccccc4s3)CC2)cc1	-5.6%	
CN(C)CC(=O)NC1CCCc2c1cnn2-c1ccc(OCCOCCOCCNC(=O)OC(C)(C)C)cc1 (stereo not given)	-1.55%	
Cc1ccc(CNc2ncnc3c2oc2ccccc23)cc1	-1.39%	
O=C(c1ccco1)N1CCN(Cc2nc3ccccc3c(=O)n2-c2ccccc2C(F)(F)F)CC1	-22.8%	
N#Cc1ccc(NC(=O)Cc2csc3nc(-c4ccccc4)cn23)cc1		18.2 µM (active)
O=C1C[C@](c2ccc(N3CCOCC3)cc2)(c2ccsc2)NC(=O)C1Sc1ccccc1Cl (stereo not given in full)	-27.4%	
COc1ccc(-n2c(C)c(C(C)=O)c3cc(OC(=O)c4ccccc4OC(C)=O)ccc32)cc1	0% [at 34.4 µM]	
Cc1ccc2c(c1)/C(=C\C(=O)c1cccs1)C(=O)N2	-10.2%	
COc1cc(O)c(C(CC(=O)N2CC(C)CC(C)C2)c2cccc(OC(C)C)c2)c(OC)c1 (stereo not given)		12.7 µM (active)
COc1cc(NC(=S)N=Nc2c(O)[nH]c3ccccc23)cc(OC)c1OC	-27.3%	
O=C(Nc1cccc(Oc2ncccn2)c1)c1cccc(C(F)(F)F)c1	-56.3% [at 34.4 µM]	
O=C(Nc1nc(-c2ccccn2)cs1)C1CCCCC1		3.98 µM (active)
O=C(Nc1ncc(Cc2ccccc2F)s1)c1ccn(-c2ccccc2)n1	-26.3%	
O=C(CN1CCC(CCc2ccccc2)CC1)Nc1ccccc1		15.8 µM (active)
COc1ccc(OC)c(NC(=O)c2cccc(Nc3ncccn3)c2)c1	0.0532% [at 34.4 µM]	
COc1ccc(-c2cc(C(=O)Nc3sc4c(c3C(N)=O)CCCC4)no2)cc1	0% [at 34.4 µM]	
NC(=O)c1ccc(NC(=O)c2cnn(-c3ccccc3)n2)cc1	-44.7% [at 34.4 µM]	
O=C(Nc1ccccc1F)c1nc(S(=O)(=O)Cc2ccccc2F)ncc1Cl		3.16 µM (active)
